ChEMBL document CHEMBL3988442, “University of Dundee, Small-Polar-MMV Screening Library” (2021)
Hit rate of the full screen: of about 69,000 compounds, about 1,000 (1.4%) showed an effect of 50% or more. This is one part of a sample in which strong results are shown more often than they occur.

System: Leishmania donovani
Experiment: Leishmania intramacrophage assay
Assay type: functional, organism-based
Parameters: scale not given: in the data most compounds retested in dose-response had high values

Q: `CC1=N[C@@]2(CC[C@@H]3CN(Cc4ccccc4F)C[C@@H]32)C(=O)N1CC1CC1.O=C(O)C(F)(F)F` was tested. Which “Percent Effect” value (30 µM, 30.03 µM) did it give?
A: Its value is 16.75%.

Q: How did the “Percent Effect” value (30.3 µM, […]) turn out when `CN1CCN(C)c2cc(NC(=O)c3cc[nH]n3)ccc2C1` was run?
A: Its value is 24.5%.

Q: For `COc1ccc(OC)c(C2CCN(C(=O)CCc3n[nH]c(N)n3)C2)c1` (configuration not stated), which “Percent Effect” value (30.3 µM, […]) is on record?
A: Its value is 25.04%.

Q: `NC(=O)NC(=O)CCSCc1cc(F)cc2cccnc12` was tested. Which “Percent Effect” value (30.3 µM, […]) did it give?
A: Its value is 50.58%.

Q: For `CNC(=O)NC(=O)CCSCc1cc(F)cc2cccnc12`, which “Percent Effect” value (30.3 µM, […]) is on record?
A: Its value is 2.728%.

Q: Which “Percent Effect” value (30.3 µM, […]) does the source give for `NC(=O)CCSCc1cc(Br)cc2cccnc12` here?
A: Its value is 18.7%.

Q: With `CC(C)CN1C[C@H]2CCN(C(=O)NC3CCCC3)CC[C@H]2S1(=O)=O` as the compound, how does the “Percent Effect” value (30.3 µM, […]) read?
A: The value was 5.795%.

Q: Which “Percent Effect” value (30.3 µM, […]) does the source give for `Cc1noc(CCCC(=O)N2CCNC(=O)C2)n1` here?
A: Its value is 12.24%.

Q: How did the “Percent Effect” value (30.3 µM, […]) turn out when `COCC(=O)NCc1cc(=O)n2c(n1)CN(CC1CC1)CCC2.O=C(O)C(F)(F)F` was run?
A: The value was 0.4082%.

Q: `COCC(=O)NCc1cc(=O)n2c(n1)CN(Cc1ccsc1)CCC2` was tested. Which “Percent Effect” value (30 µM, 30.03 µM) did it give?
A: The value was 13.56%.

Q: For `COCC(=O)NCc1cc(=O)n2c(n1)CN(Cc1ccncc1)CCC2`, which “Percent Effect” value (30.3 µM, […]) is on record?
A: Its value is 55.54%.

Q: With `COCC(=O)NCc1cc(=O)n2c(n1)CN(Cc1ccoc1)CCC2` as the compound, how does the “Percent Effect” value (30.3 µM, […]) read?
A: The value was 10.68%.

Q: With `COCCN1CCCn2c(nc(CNC(=O)COC)cc2=O)C1.O=C(O)C(F)(F)F` as the compound, how does the “Percent Effect” value (30.3 µM, […]) read?
A: Its value is 69.63%.

Q: With `COCC(=O)NCc1cc(=O)n2c(n1)CN(C)CCC2.O=C(O)C(F)(F)F` as the compound, how does the “Percent Effect” value (30.3 µM, […]) read?
A: Its value is 39.76%.

Q: For `COc1ccccc1CNC(=O)c1[nH]ncc1Cl`, which “Percent Effect” value (30.3 µM, […]) is on record?
A: The value was -12.27%.

Q: Which “Percent Effect” value (30.3 µM, […]) does the source give for `COc1ccc(CNC[C@@]2(COc3cccnc3)C[C@@H](O)[C@@H](O)C2)cc1.Cl` here?
A: Its value is 14.18%.

Q: How did the “Percent Effect” value (30 µM) turn out when `Cc1nc2ccnn2c(C)c1CCC(=O)N1CCN2CCCCC2C1` (configuration not stated) was run?
A: The value was 11.28%.

Q: For `O=C(C1CCCCC1)N1CCCC([C@@H]2C[C@H](C(F)F)n3ncnc3N2)C1` (some centres not stated), which “Percent Effect” value (30.3 µM, […]) is on record?
A: Its value is 0.241%.

Q: With `Cc1nc(N(C)CCCc2nccn2C)c2c(C)nn(C)c2n1` as the compound, how does the “Percent Effect” value (30.3 µM, […]) read?
A: Its value is 1.733%.

Q: For `Cc1ccc(CN2CC[C@H]3[C@H](CC(Cn4cccn4)N3C)C2)s1.O=C(O)C(F)(F)F.O=C(O)C(F)(F)F.O=C(O)C(F)(F)F` (some centres not stated), which “Percent Effect” value (30.3 µM, […]) is on record?
A: Its value is -11.42%.

Q: Which “Percent Effect” value (30.3 µM, […]) does the source give for `CN1CC[C@H](N(C)Cc2ccccc2)C[C@H](O)C1` here?
A: The value was 20.46%.

Q: `CN1CC[C@H](N(Cc2ccccc2)CC2CC2)C[C@H](O)C1` was tested. Which “Percent Effect” value (30.3 µM, […]) did it give?
A: The value was 31.47%.

Q: `CN1CC[C@H](N(Cc2ccccc2)Cc2ccccc2)C[C@H](O)C1` was tested. Which “Percent Effect” value (30.3 µM, […]) did it give?
A: Its value is 94.14%.

Q: How did the “Percent Effect” value (30 µM) turn out when `CC(C)Sc1ncccc1C(=O)NCc1ccc(O)cc1` was run?
A: Its value is 14.96%.

Q: How did the “Percent Effect” value (30.3 µM, […]) turn out when `CCCS(=O)(=O)NCC(O)c1c(Cl)cccc1Cl` (configuration not stated) was run?
A: Its value is 7.191%.

Q: `CCN(C)S(=O)(=O)NCC(O)c1c(Cl)cccc1Cl` (configuration not stated) was tested. Which “Percent Effect” value (30.3 µM, […]) did it give?
A: The value was 41.58%.

Q: How did the “Percent Effect” value (30.3 µM, […]) turn out when `CCN(CC)S(=O)(=O)NCC(O)c1c(Cl)cccc1Cl` (configuration not stated) was run?
A: The value was 62.85%.

Q: With `CCCc1nc(CN2CCCC2Cn2cccn2)cs1` (configuration not stated) as the compound, how does the “Percent Effect” value (30.3 µM, […]) read?
A: Its value is 31.37%.

Q: Which “Percent Effect” value (30.3 µM, […]) does the source give for `CCC(=O)N1CCC2(CC1)CC(CC(=O)N(C)C)c1ccc(F)cc12` (configuration not stated) here?
A: The value was 35.94%.

Q: `CCN1CCC2(CC1)CC(CC(=O)N(C)C)c1ccc(F)cc12` (configuration not stated) was tested. Which “Percent Effect” value (30.3 µM, […]) did it give?
A: Its value is 64.47%.

Q: `CN(C)C(=O)CC1CC2(CCN(CC3CC3)CC2)c2cc(F)ccc21.O=C(O)C(F)(F)F` (configuration not stated) was tested. Which “Percent Effect” value (30 µM, 30.03 µM) did it give?
A: Its value is 16.14%.

Q: With `CC(=O)Nc1ccc(CNCC(O)c2ccccc2)cc1` (configuration not stated) as the compound, how does the “Percent Effect” value (30.3 µM, […]) read?
A: The value was -2.839%.

Q: Which “Percent Effect” value (30.3 µM, […]) does the source give for `CCOc1ccc(CNCC(O)c2ccccc2)cc1Cl.Cl` (configuration not stated) here?
A: Its value is 14.87%.

Q: With `CCc1ccc(CNC(=O)NC2CCCc3c2cnn3CCO)s1` (configuration not stated) as the compound, how does the “Percent Effect” value (30.3 µM, […]) read?
A: The value was 21.53%.

Q: Which “Percent Effect” value (30.3 µM, […]) does the source give for `O=C(Cc1ccccn1)N1CCCC(c2nccn2CC2CCC2)C1` (configuration not stated) here?
A: The value was -1.281%.

Q: Which “Percent Effect” value (30 µM) does the source give for `CCOc1ccccc1OC1CCN(Cc2ccn(C)c(=O)c2)CC1` here?
A: Its value is 5.552%.

Q: For `CCCS(=O)(=O)N1CCC(NC(=O)c2cc3ccccc3s2)CC1`, which “Percent Effect” value (30.3 µM, […]) is on record?
A: The value was 22.53%.

Q: With `CCC(=O)N1CCC2(C=C(C(=O)N3CCCC3)c3ccccc32)CC1` as the compound, how does the “Percent Effect” value (30.3 µM, […]) read?
A: Its value is 11.1%.

Q: How did the “Percent Effect” value (30.3 µM, […]) turn out when `CN1CCC2(C=C(C(=O)N(C)C)c3ccccc32)CC1` was run?
A: Its value is 38.98%.

Q: For `CCC(=O)N1CCC2(C=C(C(=O)N(C)C)c3ccccc32)CC1`, which “Percent Effect” value (30.3 µM, […]) is on record?
A: Its value is 92.12%.

Q: For `CC(C)CN1CCC2(C=C(C(=O)N(C)C)c3ccccc32)CC1.O=C(O)C(F)(F)F`, which “Percent Effect” value (30.3 µM, […]) is on record?
A: Its value is 41.74%.

Q: For `CC(C)N1CCC2(C=C(C(=O)N(C)C)c3ccccc32)CC1.O=C(O)C(F)(F)F`, which “Percent Effect” value (30.3 µM, […]) is on record?
A: The value was -11.73%.

Q: Which “Percent Effect” value (30.3 µM, […]) does the source give for `CCN1CCC2(C=C(C(=O)N(C)C)c3ccccc32)CC1.O=C(O)C(F)(F)F` here?
A: Its value is 51.51%.

Q: `CC(C)Cc1cc(CNc2nc(-c3cccnc3)nc3c2CNC3)no1` was tested. Which “Percent Effect” value (30.3 µM, […]) did it give?
A: The value was 9.598%.

Q: With `O=C(c1cccnc1)N1CCN(CC2CC2)c2ncccc2C1` as the compound, how does the “Percent Effect” value (30.3 µM, […]) read?
A: Its value is 14.27%.

Q: How did the “Percent Effect” value (30.3 µM, […]) turn out when `O=C(c1ccoc1)N1CC[C@@H]2O[C@@H](COCc3ccccn3)CC[C@@H]21` was run?
A: The value was -30.2%.

Q: For `O=C(N1CCOCC1)N1CC[C@H]2[C@@H]1CCC(=O)N2c1ccccc1`, which “Percent Effect” value (30.3 µM, […]) is on record?
A: Its value is 31.55%.
